“And” between values parts separate entries of the source, which are not always exact repeats. Equal entries are not always repeated. Results filed as inconclusive are left out. The source made the active and inactive calls. The call rests on the fitted dose curve; in most records, active means well fitted inhibition curve with a large enough effect; inconclusive means small, poorly fitted or top-dose-only effect; inactive means flat fitted curve, though single readings scatter.
How the values were obtained:
Assay in all cases: Cytotoxic Profiling of Annotated Libraries Using Quantitative High-Throughput Screening (AID 1296008); further: nearly all actives have a fitted effect of over 60% in size
Conditions in all cases: Five cell lines viability, CellTiter-Glo ATP luminescence, 48-72 h; max response: stronger effect = lower value
CRL-7250 = normal cell line; tested on: CRL-7250
Summary of the method: (§1)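 Cytotoxicity was measured as CellTiter-Glo ATP luminescence, read after 10 min at room temperature. Compound treatment of the cells lasted 48 or 72 hr at 37 degrees Celsius in a qHTS format.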

HEK293 = tested on: HEK293
Summary of the method: as §1

HaCat = tested on: HaCat
Summary of the method: as §1

KB-3-1 = tested on: KB-3-1
Summary of the method: as §1

NIH3T3 = tested on: NIH3T3
Summary of the method: as §1
On the % scale 0 is the no-effect control and ±100 the full control effect; potency means the concentration at half of the fitted maximal effect.

CC(C)(C)c1nnc(NS(=O)(=O)c2ccccc2)s1
inactive: max response (CRL-7250) 4.99% | outcome (HEK293) | outcome (HaCat) | max response (KB-3-1) 3.82% | max response (NIH3T3) 1.08%

Cc1ccc(O)cc1
inactive: max response (CRL-7250) -3.08% | max response (HEK293) 0.45% | outcome (HaCat) | max response (KB-3-1) -1.63% and -10.4% | max response (NIH3T3) 0.99%

CC(=O)Nc1c(I)c(NC(C)=O)c(I)c(C(=O)O)c1I
inactive: max response (CRL-7250) 2.5% | max response (HEK293) 2.17% | outcome (HaCat) | max response (KB-3-1) -3.56% | max response (NIH3T3) 4.63%

COC(=O)C1=CO[C@@H](O)[C@@H]2C(CO)=CC[C@H]12
inactive: max response (CRL-7250) 0.169% | max response (HEK293) -25.4% | max response (HaCat) -1.37% | max response (KB-3-1) -12.1% | max response (NIH3T3) -14.6%

Oc1ccc(CCNCCCCCCNCCc2ccccc2)cc1O
active: Potency (HEK293) 23.7 µM
inactive: max response (CRL-7250) -8.57% | outcome (HaCat) | max response (KB-3-1) -20.6% | max response (NIH3T3) -5.45%

CC(=O)N(CC(O)CO)c1c(I)c(C(=O)NCCO)c(I)c(C(=O)NCC(O)CO)c1I (stereo not given)
inactive: max response (CRL-7250) -7.11% | max response (HEK293) 2.15% | outcome (HaCat) | max response (KB-3-1) -13% | outcome (NIH3T3)

CCOC(=O)OCC/C(SC(=O)OCC)=C(\C)N(C=O)Cc1cnc(C)nc1N
inactive: max response (CRL-7250) -3.12% | max response (HEK293) -0.945% | max response (HaCat) -10.8% | max response (KB-3-1) -13.2% | outcome (NIH3T3)

Brc1ccc([C@H]2CN3CCSC3=N2)cc1
inactive: max response (CRL-7250) -3.15% | max response (HEK293) 3.24% | max response (HaCat) -7.1% | max response (KB-3-1) 5.27% | outcome (NIH3T3)

Cc1cc(O)c2c(O)c3c(O)cccc3cc2c1
inactive: outcome (CRL-7250) | max response (HEK293) -2.16% | outcome (HaCat) | max response (KB-3-1) -20.5% | max response (NIH3T3) -2.19%

CC(=O)CC/C=C(\C)CC/C=C(\C)CC/C=C(\C)CCC=C(C)C
inactive: outcome (CRL-7250) | outcome (HEK293) | max response (HaCat) -9.87% | max response (KB-3-1) -13.4% | max response (NIH3T3) -3.99%

CN1C(=O)c2ccccc2C1=O
inactive: max response (CRL-7250) 3.83% | max response (HEK293) -4.39% | max response (HaCat) -13.2% | max response (KB-3-1) -21% | max response (NIH3T3) -7.13%

C1N2CN3CN1CN(C2)C3
inactive: outcome (CRL-7250) | outcome (HEK293) | max response (HaCat) -1.63% | max response (KB-3-1) -1.26% | max response (NIH3T3) -2.39%

COc1cc(C=O)ccc1O
inactive: max response (CRL-7250) -1.68% | max response (HEK293) -1.3% | outcome (HaCat) | max response (KB-3-1) -6.73% | max response (NIH3T3) -0.279%

CCCCC(CC)COC(=O)c1ccccc1C(=O)O (stereo not given)
inactive: max response (CRL-7250) -9.5% | outcome (HEK293) | max response (HaCat) -1.62% | max response (KB-3-1) -15.1% | max response (NIH3T3) -2.08%

O=C(OCC1(COC(=O)c2cccnc2)CCCC(COC(=O)c2cccnc2)(COC(=O)c2cccnc2)C1O)c1cccnc1
inactive: max response (CRL-7250) -5.9% | max response (HEK293) -9.95% | outcome (HaCat) | max response (KB-3-1) 8.89% | max response (NIH3T3) -1.33%

O=C(O)[C@H](O)[C@@H](O)[C@H](O[C@@H]1O[C@H](CO)[C@H](O)[C@H](O)[C@H]1O)[C@H](O)CO
inactive: max response (CRL-7250) -2.55% | outcome (HEK293) | outcome (HaCat) | max response (KB-3-1) -11.9% | max response (NIH3T3) -0.868%

COc1cc(C(=O)OC(COCCC(C)C)CN2CCOCC2)cc(OC)c1OC (stereo not given)
inactive: max response (CRL-7250) -2.39% | outcome (HEK293) | max response (HaCat) -1.64% | outcome (KB-3-1) | max response (NIH3T3) 3.87%

CC(C)C(C)(C)C(C)(C)C(C)(C)S
inactive: max response (CRL-7250) -4.15% | max response (HEK293) -4.55% | max response (HaCat) 4.37% | max response (KB-3-1) -15.8% | max response (NIH3T3) -4.3%

O=C(O)c1[nH]n(-c2ccc(S(=O)(=O)O)cc2)c(=O)c1N=Nc1ccc(S(=O)(=O)O)cc1
inactive: max response (CRL-7250) 0.833% | max response (HEK293) 1.51% | outcome (HaCat) | max response (KB-3-1) 3.04% | max response (NIH3T3) -0.37%

O=C(CO)[C@@H](O)[C@H](O)[C@@H](O)CO
inactive: outcome (CRL-7250) | outcome (HEK293) | max response (HaCat) 3.88% | max response (KB-3-1) -7.71% | outcome (NIH3T3)

O=C(COCCOCCOCC(=O)Nc1c(I)cc(I)c(C(=O)O)c1I)Nc1c(I)cc(I)c(C(=O)O)c1I
inactive: outcome (CRL-7250) | max response (HEK293) 0.699% | outcome (HaCat) | max response (KB-3-1) -17% | max response (NIH3T3) 4.72%

N[C@@H](Cn1ccc(=O)c(O)c1)C(=O)O
inactive: max response (CRL-7250) -0.877% | max response (HEK293) -0.669% | outcome (HaCat) | max response (KB-3-1) 7.53% | max response (NIH3T3) 0.301%

C1=CC2C3C=CC(C3)C2C1 (stereo not given)
inactive: outcome (CRL-7250) | outcome (HEK293) | max response (HaCat) -9.73% | max response (KB-3-1) -6.71% | max response (NIH3T3) 0.366%

N[C@@H](Cc1cc(I)c(O)c(I)c1)C(=O)O
inactive: max response (CRL-7250) 1.61% | max response (HEK293) -5.41% | max response (HaCat) 4.36% | max response (KB-3-1) -0.833% | max response (NIH3T3) -12.4%

Cc1cccc(C)c1NC(=O)c1cc(S(N)(=O)=O)c(Cl)cc1O
inactive: outcome (CRL-7250) | outcome (HEK293) | outcome (HaCat) | max response (KB-3-1) -20.9% | max response (NIH3T3) -1.69%

Source: PubChem BioAssay (NCATS)
